Assay results as given in the supplement of paper PMC10849652.
About 8,800 targets were measured; listed, in parts, are those with a hit and a random draw of the rest. About 0.5% of all pairs of compound and target were hits.

Key:
Assay in all cases: log2 fold change, soluble protein after heating vs DMSO (PISA); higher = thermal stabilisation; K562 lysate, 10 uM; active = over 0.2 and 3.5 SD of the protein, either way, in both replicates (recomputed)
[1] = compound: CCCS(=O)(=O)Nc1ccc(F)c(C(=O)c2c[nH]c3ncc(-c4ccc(Cl)cc4)cc23)c1F [vemurafenib]
Summary of the method: (§1)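 Following dounce homogenisation of K562 pellets in PBS pH 7.4 with 1 mM MgCl2, crude extract at 1 mg/mL protein was incubated for 30 min with 10 μM compound. Aliquots were then heated for 3 min over 48°C-58°C and pooled, NP-40 was added to 0.5% at 4°C, and soluble protein was recovered as the supernatant at 21,000xg for 90 min. Channel-sum-equalised TMTpro 16plex LC-MS/MS quantified this protein. Each value, from duplicates, is a log-two fold change in thermal stability relative to solvent controls.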

[2] = compound: CCCS(=O)(=O)Nc1ccc(F)c(C(=O)c2c[nH]c3ncc(Cl)cc23)c1F
Summary of the method: as §1

[3] = compound: CCN(CCCOc1ccc2c(Nc3cc(CC(=O)Nc4cccc(F)c4)[nH]n3)ncnc2c1)CCOP(=O)(O)O [barasertib]
Summary of the method: as §1

[4] = compound: CC[C@@H]1C(=O)N(C)c2cnc(Nc3ccc(C(=O)NC4CCN(C)CC4)cc3OC)nc2N1C1CCCC1
Summary of the method: as §1

[5] = compound: CC[C@@H]1C(=O)N(C)c2cnc(Nc3ccc(C(=O)N[C@H]4CC[C@H](N5CCN(CC6CC6)CC5)CC4)cc3OC)nc2N1C(C)C [volasertib]
Summary of the method: as §1

[6] = compound: CCn1c(C(=O)N(C2CC2)C2CC2)cc2c3c(ncn3C)c(Nc3cc(C)n(C)n3)nc21
Summary of the method: as §1

[7] = compound: CCn1cc(-c2ccnc3[nH]c(-c4cccc(CN(C)C)c4)cc23)c(-c2ccc(NC(=O)N(C)C)cc2)n1
Summary of the method: as §1

[8] = compound: CN1CCC(CNc2ccc3ncc(-c4cccc(OC(F)(F)F)c4)n3n2)CC1
Summary of the method: as §1

[9] = compound: CN1CCN(CCOc2cc(OC3CCOCC3)c3c(Nc4c(Cl)ccc5c4OCO5)ncnc3c2)CC1 [saracatinib]
Summary of the method: as §1

[10] = compound: CN1CCN(c2nc(C3=C(c4c[nH]c5ccccc45)C(=O)NC3=O)c3ccccc3n2)CC1 [sotrastaurin]
Summary of the method: as §1

[11] = compound: CN1CC[C@H](c2c(O)cc(O)c3c(=O)cc(-c4ccccc4Cl)oc23)[C@H](O)C1 [alvocidib]
Summary of the method: as §1

[12] = compound: CN1CCc2c(c3ccccc3n2Cc2ccc(C(=O)NO)cc2)C1 [Tubastatin A]
Summary of the method: as §1

[13] = compound: CNC(=O)C1=CC=CC=C1NC2=NC(=NC=C2Cl)NC3=C(C=C(C=C3)N4CCOCC4)OC
Summary of the method: as §1

[14] = compound: CNC(=O)c1ccc(Nc2ncc(C(F)(F)F)c(NCc3nccnc3N(C)S(C)(=O)=O)n2)cc1 [defactinib]
Summary of the method: as §1

[15] = compound: CNc1nc(-c2ccc3c(N)n[nH]c3c2)cc(N2C[C@@H](C(=O)NC3CCCCC3)CC[C@H]2C)n1
Summary of the method: as §1

[16] = compound: COC(=O)N[C@@H](C)CNc1nccc(-c2cn(C(C)C)nc2-c2cc(Cl)cc(NS(C)(=O)=O)c2F)n1 [encorafenib]
Summary of the method: as §1

[17] = compound: COC(=O)[C@H](CCSC)NC(=O)C1=C(C=C(C=C1)NC[C@H](CS)N)C2=CC=CC=C2
Summary of the method: as §1

[18] = compound: COc1cc(Nc2ncc3c(n2)-c2ccc(Cl)cc2C(c2c(F)cccc2OC)=NC3)ccc1C(=O)O [alisertib]
Summary of the method: as §1

[19] = compound: COc1cc2nc(-c3cc(F)ccc3O)nc(N[C@@H]3CNC[C@H]3C(C)(C)O)c2cc1OC
Summary of the method: as §1

[20] = compound: COc1cc2ncnc(Nc3ccc(F)c(Cl)c3)c2cc1OCCCN1CCOCC1 [gefitinib]
Summary of the method: as §1

Measured: log2 fold change

ACIN1 isoform 5 (UniProt Q9UKV3)
inactive: [1] 0.014 | [2] 0.024 | [3] 0.009 | [4] -0.016 | [5] 0 | [6] -0.018 | [7] 0.067 | [8] -0.01 | [9] 0.006 | [10] 0.014 | [11] -0.038 | [12] 0.039 | [13] -0.034 | [14] -0.009 | [15] 0.053 | [16] -0.004 | [17] -0.01 | [18] 0.032 | [19] -0.003 | [20] 0.001

ADRM1 (UniProt Q16186)
inactive: [1] -0.01 | [2] 0.033 | [3] 0.031 | [4] -0.026 | [5] -0.036 | [6] 0.008 | [7] -0.024 | [8] -0.027 | [9] 0 | [10] 0.002 | [11] 0.009 | [12] -0.064 | [13] -0.027 | [14] 0.003 | [15] 0.011 | [16] -0.033 | [17] 0.118 | [18] 0.032 | [19] -0.001 | [20] -0.009

ACYP1 (UniProt P07311)
Sequence of UniProt P07311 (P07311 whole entry, looked up): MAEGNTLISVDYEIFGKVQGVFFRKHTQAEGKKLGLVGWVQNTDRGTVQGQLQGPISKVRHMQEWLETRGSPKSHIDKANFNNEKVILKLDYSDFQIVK
inactive: [1] -0.038 | [2] -0.024 | [3] 0.024 | [4] -0.005 | [5] 0.032 | [6] 0.006 | [8] -0.082 | [9] 0.003 | [10] -0.032 | [11] 0.084 | [12] 0.008 | [13] -0.002 | [14] 0.014 | [15] -0.018 | [16] -0.018 | [17] -0.016 | [18] 0.012 | [19] -0.008 | [20] 0.026
active: [7] 0.284

ACSL4 (UniProt O60488)
inactive: [1] 0.061 | [2] -0.007 | [3] -0.006 | [4] -0.029 | [5] -0.001 | [6] 0.036 | [7] 0.008 | [8] -0.02 | [9] 0.047 | [10] 0.043 | [11] 0.023 | [12] -0.06 | [13] 0.047 | [14] 0.054 | [15] -0.034 | [16] 0.003 | [17] 0.073 | [18] -0.017 | [19] 0.019 | [20] 0.014

ABL2 (UniProt P42684)
Sequence of UniProt P42684 (P42684 whole entry, looked up): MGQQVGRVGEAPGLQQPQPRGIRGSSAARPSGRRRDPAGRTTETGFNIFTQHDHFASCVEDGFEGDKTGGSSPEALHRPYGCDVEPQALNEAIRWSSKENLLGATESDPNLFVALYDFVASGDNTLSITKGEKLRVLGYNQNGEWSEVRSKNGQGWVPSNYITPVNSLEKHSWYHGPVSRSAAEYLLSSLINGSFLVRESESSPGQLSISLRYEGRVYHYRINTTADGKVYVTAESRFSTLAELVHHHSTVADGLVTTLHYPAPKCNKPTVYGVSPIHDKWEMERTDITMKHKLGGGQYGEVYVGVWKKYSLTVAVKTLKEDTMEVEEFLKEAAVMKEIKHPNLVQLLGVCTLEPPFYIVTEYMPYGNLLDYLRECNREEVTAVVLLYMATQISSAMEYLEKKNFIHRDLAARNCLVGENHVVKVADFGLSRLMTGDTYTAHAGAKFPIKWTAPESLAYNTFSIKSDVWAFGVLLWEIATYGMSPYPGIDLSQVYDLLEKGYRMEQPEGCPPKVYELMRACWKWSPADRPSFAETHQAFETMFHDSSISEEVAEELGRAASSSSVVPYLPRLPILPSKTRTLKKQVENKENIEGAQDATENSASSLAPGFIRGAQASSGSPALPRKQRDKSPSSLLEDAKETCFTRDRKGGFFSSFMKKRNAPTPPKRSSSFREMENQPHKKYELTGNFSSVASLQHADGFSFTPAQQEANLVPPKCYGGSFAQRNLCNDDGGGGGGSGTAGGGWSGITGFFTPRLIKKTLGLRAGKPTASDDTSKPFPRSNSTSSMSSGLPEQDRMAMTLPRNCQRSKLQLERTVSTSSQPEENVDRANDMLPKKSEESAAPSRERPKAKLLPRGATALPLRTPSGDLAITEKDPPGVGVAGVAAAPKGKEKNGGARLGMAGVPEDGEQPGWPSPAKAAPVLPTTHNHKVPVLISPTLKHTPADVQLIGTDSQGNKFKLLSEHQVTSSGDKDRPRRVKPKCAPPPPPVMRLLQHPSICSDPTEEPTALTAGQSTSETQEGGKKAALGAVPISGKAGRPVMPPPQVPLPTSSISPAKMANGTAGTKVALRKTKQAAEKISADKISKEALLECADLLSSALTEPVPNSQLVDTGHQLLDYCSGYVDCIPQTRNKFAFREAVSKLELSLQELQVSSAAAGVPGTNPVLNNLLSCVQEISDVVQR
inactive: [1] 0.233 | [2] 0.222 | [3] -0.002 | [4] 0.11 | [5] -0.05 | [6] 0.009 | [7] 0.039 | [8] -0.128 | [9] 0.254 | [10] -0.02 | [11] 0.007 | [12] -0.04 | [13] 0.082 | [14] 0.066 | [15] -0.108 | [16] 0.092 | [17] -0.068 | [18] -0.123 | [19] -0.009 | [20] -0.176

AKAP11 (UniProt Q9UKA4)
Sequence of UniProt Q9UKA4 (Q9UKA4 whole entry, looked up): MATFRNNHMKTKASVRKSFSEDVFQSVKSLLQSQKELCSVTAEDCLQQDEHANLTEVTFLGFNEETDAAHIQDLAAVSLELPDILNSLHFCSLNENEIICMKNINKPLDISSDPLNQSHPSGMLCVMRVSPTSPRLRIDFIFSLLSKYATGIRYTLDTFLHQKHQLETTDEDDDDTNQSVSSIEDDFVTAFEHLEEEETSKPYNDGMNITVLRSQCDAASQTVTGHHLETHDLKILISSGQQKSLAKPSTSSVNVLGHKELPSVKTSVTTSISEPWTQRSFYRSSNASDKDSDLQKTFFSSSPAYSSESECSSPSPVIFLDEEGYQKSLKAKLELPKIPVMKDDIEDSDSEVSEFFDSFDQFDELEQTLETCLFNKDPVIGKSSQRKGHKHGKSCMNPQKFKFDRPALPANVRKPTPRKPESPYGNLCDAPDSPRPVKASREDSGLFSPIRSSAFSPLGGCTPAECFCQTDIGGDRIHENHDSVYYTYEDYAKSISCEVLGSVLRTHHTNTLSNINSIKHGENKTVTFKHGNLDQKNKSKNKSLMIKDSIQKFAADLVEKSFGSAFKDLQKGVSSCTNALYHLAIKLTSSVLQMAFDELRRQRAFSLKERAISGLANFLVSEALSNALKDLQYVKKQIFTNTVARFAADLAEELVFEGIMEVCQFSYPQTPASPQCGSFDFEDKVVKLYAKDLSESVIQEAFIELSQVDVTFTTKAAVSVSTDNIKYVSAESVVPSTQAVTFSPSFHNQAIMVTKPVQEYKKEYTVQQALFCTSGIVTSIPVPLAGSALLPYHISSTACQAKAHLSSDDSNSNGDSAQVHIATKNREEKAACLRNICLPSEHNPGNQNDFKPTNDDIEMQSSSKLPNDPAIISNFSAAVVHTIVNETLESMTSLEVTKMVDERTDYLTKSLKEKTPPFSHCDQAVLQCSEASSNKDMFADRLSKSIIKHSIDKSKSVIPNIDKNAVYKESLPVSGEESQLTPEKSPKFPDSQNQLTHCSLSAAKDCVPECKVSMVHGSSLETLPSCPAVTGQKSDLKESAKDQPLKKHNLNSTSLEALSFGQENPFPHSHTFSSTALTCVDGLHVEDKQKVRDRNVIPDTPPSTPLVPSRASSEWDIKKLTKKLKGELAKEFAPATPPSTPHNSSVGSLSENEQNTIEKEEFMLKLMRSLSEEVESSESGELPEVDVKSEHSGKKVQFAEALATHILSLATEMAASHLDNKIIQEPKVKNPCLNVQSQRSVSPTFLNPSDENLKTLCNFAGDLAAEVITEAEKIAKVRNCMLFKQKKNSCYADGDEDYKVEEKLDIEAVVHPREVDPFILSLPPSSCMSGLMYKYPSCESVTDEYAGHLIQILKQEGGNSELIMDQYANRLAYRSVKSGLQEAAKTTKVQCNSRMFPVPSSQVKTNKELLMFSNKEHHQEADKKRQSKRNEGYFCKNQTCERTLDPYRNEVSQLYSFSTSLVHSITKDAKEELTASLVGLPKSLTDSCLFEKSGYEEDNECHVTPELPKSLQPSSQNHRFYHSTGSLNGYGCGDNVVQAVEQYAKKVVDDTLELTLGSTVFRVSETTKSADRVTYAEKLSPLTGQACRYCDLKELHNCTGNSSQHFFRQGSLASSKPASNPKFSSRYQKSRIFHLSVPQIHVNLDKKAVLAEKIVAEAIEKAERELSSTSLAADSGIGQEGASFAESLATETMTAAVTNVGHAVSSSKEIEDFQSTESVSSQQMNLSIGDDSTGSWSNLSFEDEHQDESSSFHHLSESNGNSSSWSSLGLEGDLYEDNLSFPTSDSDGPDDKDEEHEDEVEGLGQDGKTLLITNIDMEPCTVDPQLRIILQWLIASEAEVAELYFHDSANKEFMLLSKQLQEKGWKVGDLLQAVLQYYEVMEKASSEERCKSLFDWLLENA
inactive: [1] -0.272 | [2] -0.029 | [3] 0.082 | [4] 0.051 | [5] 0.038 | [6] -0.055 | [7] 0.044 | [8] -0.024 | [9] 0.028 | [10] -0.103 | [11] 0.032 | [12] 0.026 | [13] 0.001 | [14] 0.093 | [15] -0.01 | [16] -0.03 | [17] 0.144 | [18] -0.022 | [19] -0.119 | [20] -0.114

ANXA11 (UniProt P50995)
Sequence of UniProt P50995 (P50995 whole entry, looked up): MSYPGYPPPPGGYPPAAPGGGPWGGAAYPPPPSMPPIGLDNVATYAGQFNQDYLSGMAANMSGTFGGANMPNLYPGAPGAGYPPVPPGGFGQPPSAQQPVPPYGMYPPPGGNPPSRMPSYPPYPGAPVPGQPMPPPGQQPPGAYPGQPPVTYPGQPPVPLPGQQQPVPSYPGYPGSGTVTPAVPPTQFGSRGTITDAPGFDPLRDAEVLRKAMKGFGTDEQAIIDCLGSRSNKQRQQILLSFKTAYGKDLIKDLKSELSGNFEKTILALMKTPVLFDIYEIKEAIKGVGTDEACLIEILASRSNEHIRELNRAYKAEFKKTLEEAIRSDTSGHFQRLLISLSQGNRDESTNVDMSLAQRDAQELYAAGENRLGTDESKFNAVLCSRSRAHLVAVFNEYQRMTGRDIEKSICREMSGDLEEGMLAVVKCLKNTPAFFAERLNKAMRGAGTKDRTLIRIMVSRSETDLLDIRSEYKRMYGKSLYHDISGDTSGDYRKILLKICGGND
inactive: [1] 0.02 | [2] -0.013 | [3] 0.002 | [4] 0.024 | [5] -0.031 | [6] 0.044 | [7] -0.049 | [8] -0.01 | [9] -0.009 | [10] -0.017 | [11] -0.025 | [12] 0.017 | [13] 0.009 | [14] -0.012 | [15] -0.019 | [16] -0.004 | [17] 0.027 | [18] 0.015 | [19] -0.015 | [20] -0.014

ABHD16A (UniProt O95870)
inactive: [1] 0.074 | [2] 0.012 | [3] 0.026 | [4] 0.141 | [5] 0.002 | [6] -0.059 | [7] -0.001 | [8] 0.019 | [9] 0.021 | [10] 0.051 | [11] 0.036 | [12] 0.066 | [13] -0.077 | [14] 0.009 | [15] 0.054 | [16] -0.074 | [18] -0.029 | [19] -0.004 | [20] -0.021
active: [17] 0.245

AKR1C3 (UniProt P42330)
inactive: [1] 0.01 | [2] 0.023 | [3] -0.033 | [4] 0.091 | [5] -0.027 | [6] -0.05 | [7] -0.034 | [8] 0.059 | [9] 0.187 | [10] 0.044 | [11] 0.026 | [12] 0.073 | [13] -0.052 | [14] 0.017 | [15] -0.211 | [16] -0.026 | [17] 0.022 | [18] 0.056 | [19] 0.028 | [20] -0.003

ANAPC7 (UniProt Q9UJX3)
inactive: [1] -0.026 | [2] 0.033 | [3] -0.02 | [4] -0.035 | [5] -0.029 | [6] 0.016 | [7] -0.022 | [8] -0.03 | [9] 0.025 | [10] -0.001 | [11] 0.011 | [12] -0.1 | [13] 0.036 | [14] 0.014 | [15] -0.03 | [16] 0.026 | [17] 0.002 | [18] -0.001 | [19] 0.005 | [20] 0.017

AKT1 (UniProt P31749)
Sequence of UniProt P31749 (P31749 whole entry, looked up): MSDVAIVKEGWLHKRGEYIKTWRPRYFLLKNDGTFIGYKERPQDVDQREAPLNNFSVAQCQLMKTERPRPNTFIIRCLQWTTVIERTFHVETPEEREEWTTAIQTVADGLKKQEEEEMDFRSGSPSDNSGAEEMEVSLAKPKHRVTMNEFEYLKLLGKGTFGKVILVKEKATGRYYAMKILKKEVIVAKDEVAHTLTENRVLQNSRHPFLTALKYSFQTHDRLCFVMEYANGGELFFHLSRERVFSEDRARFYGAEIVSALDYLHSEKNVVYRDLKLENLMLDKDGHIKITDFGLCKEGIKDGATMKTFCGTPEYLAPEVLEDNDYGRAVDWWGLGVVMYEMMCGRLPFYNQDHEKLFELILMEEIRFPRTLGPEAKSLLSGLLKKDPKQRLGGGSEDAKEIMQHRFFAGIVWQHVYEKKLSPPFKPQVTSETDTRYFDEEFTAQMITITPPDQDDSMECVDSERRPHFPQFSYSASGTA
inactive: [1] 0.071 | [2] 0.011 | [3] -0.023 | [4] -0.019 | [5] -0.026 | [6] -0.031 | [7] -0.068 | [8] 0.055 | [9] 0.055 | [10] 0.051 | [11] -0.002 | [12] -0.018 | [13] 0.036 | [14] 0.038 | [15] -0.05 | [16] 0.084 | [17] 0.093 | [18] 0.019 | [19] 0.003 | [20] -0.05

ACAT1 (UniProt P24752)
inactive: [1] 0 | [2] -0.016 | [3] 0.006 | [4] 0.033 | [5] 0.019 | [6] 0.003 | [7] -0.038 | [8] -0.006 | [9] 0.011 | [10] 0.007 | [11] 0.018 | [12] -0.136 | [13] 0.001 | [14] -0.027 | [15] 0.05 | [16] -0.033 | [17] 0.04 | [18] 0 | [19] -0.006 | [20] -0.06

AIMP2 (UniProt Q13155)
Sequence of UniProt Q13155 (Q13155 whole entry, looked up): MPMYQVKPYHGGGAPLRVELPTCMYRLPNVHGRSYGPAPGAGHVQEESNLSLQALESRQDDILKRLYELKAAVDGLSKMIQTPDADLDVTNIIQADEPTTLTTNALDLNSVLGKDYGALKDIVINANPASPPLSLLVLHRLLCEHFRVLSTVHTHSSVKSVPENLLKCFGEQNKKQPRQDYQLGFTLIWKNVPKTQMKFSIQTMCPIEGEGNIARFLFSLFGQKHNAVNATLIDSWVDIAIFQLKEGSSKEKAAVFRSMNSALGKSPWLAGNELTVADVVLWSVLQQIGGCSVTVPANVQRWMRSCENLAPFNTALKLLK
inactive: [1] -0.026 | [2] 0.022 | [3] 0.031 | [4] -0.131 | [5] -0.063 | [6] -0.019 | [7] -0.008 | [8] -0.079 | [9] 0.018 | [10] 0.015 | [11] 0.037 | [12] -0.11 | [13] 0.006 | [14] -0.01 | [15] -0.007 | [16] -0.02 | [17] 0.093 | [18] 0.011 | [19] -0.028 | [20] -0.088

ASNS (UniProt P08243)
Sequence of UniProt P08243 (P08243 whole entry, looked up): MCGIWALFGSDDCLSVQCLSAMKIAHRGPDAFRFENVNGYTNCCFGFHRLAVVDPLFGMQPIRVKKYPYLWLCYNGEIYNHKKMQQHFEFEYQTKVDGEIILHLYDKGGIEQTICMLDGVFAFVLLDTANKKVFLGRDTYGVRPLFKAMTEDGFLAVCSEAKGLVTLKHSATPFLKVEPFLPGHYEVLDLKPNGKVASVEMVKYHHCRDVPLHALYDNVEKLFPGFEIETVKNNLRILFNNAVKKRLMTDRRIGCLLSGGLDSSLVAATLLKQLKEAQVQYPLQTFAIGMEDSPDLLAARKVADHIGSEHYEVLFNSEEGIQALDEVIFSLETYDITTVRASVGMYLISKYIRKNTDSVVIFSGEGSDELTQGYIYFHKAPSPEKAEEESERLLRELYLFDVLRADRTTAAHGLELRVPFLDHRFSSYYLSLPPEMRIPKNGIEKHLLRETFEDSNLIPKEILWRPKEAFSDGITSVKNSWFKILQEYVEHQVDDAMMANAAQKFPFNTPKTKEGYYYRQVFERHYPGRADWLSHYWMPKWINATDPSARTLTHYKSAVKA
inactive: [1] -0.002 | [2] -0.002 | [3] 0.025 | [4] -0.056 | [5] -0.047 | [6] 0.005 | [7] 0.031 | [8] -0.03 | [9] 0.022 | [10] 0.014 | [11] 0.019 | [12] -0.025 | [13] -0.036 | [14] 0.006 | [15] 0.027 | [16] -0.009 | [17] -0.12 | [18] 0.019 | [19] 0.009 | [20] 0.004

ANKRD54 (UniProt Q6NXT1)
inactive: [1] -0.031 | [2] 0.053 | [3] -0.026 | [4] 0.021 | [5] 0.006 | [6] -0.005 | [7] 0.004 | [8] 0.011 | [9] -0.004 | [10] 0.001 | [11] -0.019 | [12] -0.095 | [13] 0.121 | [14] 0.022 | [15] 0.042 | [16] 0.082 | [17] -0.147 | [18] 0.006 | [19] -0.011 | [20] 0.002

ACTG1 (UniProt I3L4N8)
inactive: [1] 0.131 | [2] -0.062 | [3] 0.218 | [4] -0.208 | [5] -0.006 | [6] -0.384 | [7] 0.94 | [8] -0.091 | [9] -0.002 | [10] 0.001 | [11] 0.089 | [12] 0.119 | [13] 0.046 | [14] -0.142 | [15] -0.005 | [16] 0.209 | [17] 0 | [18] -0.198 | [19] -0.003 | [20] -0.115
